Measured values reported in PubChem BioAssay (NCI).
Several values for one entry are separate records, joined by “and”; a condition that tells them apart may be missing. Identical values can stand only once. Compounds without any hit were thinned out: in the full panel of roughly 79,000, 15% have a hit. Rule as the data show it: active = growth inhibition above about 70%; inactive = the rest. Where a SMILES comes first, the peptide text is derived from it. [ ]: non-standard residue; d: D form. The star is where a group is joined. NMeF = CN[C@@H](Cc1ccccc1)C(=O)O; NMeV = CN[C@H](C(=O)O)C(C)C; Cbz = O=C(OCc1ccccc1)*; Nva = CCC[CH](N)C(=O)O; Boc = CC(C)(C)OC(=O)*; OBn = c1ccc(CO*)cc1

Tests used:
[1] = NCI Yeast Anticancer Drug Screen. Data for the rad50 strain (AID 155);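 also: 0% = growth of vehicle-only cultures of the same strain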; settings: S. cerevisiae rad50 strain growth inhibition, hits give high values; at 50.0 µM unless noted
Summary of the method: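 Relative growth inhibition (compound vs vehicle) was measured in yeast with a defined repair-gene alteration.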

[2] = NCI Yeast Anticancer Drug Screen. Data for the mec2-1 strain (AID 157); settings: S. cerevisiae mec2-1 strain, hits give high values; at 50.0 µM unless noted
Summary of the method: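 Cells of the genetically defined mec2-1 yeast strain are incubated with test compound. Inhibition of growth is calculated against vehicle-treated controls.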

[3] = NCI Yeast Anticancer Drug Screen. Data for the sgs1 mgt1 strain (AID 161);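 also: 0% = growth of cultures given vehicle only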; settings: S. cerevisiae sgs1 mgt1 strain, hits give high values; at 50.0 µM unless noted
Summary of the method: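 Genetically altered yeast, compound exposure, growth inhibition relative to vehicle.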

[4] = NCI Yeast Anticancer Drug Screen. Data for the cln2 rad14 strain (AID 165);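 also: 0% = growth equal to vehicle treated cultures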; settings: S. cerevisiae cln2 rad14 strain, hits give high values; at 50.0 µM unless noted
Summary of the method: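 The screen exposed genetically defined yeast (cln2 rad14) to test compounds and scored growth inhibition relative to vehicle-treated controls.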

[5] = NCI Yeast Anticancer Drug Screen. Data for the bub3 strain (AID 167); settings: S. cerevisiae bub3 mutant strain, hits give high values; at 50.0 µM unless noted
Summary of the method: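 Screening used yeast with an engineered genetic alteration affecting cell cycle control. Compound-exposed cultures were compared with vehicle cultures, and reduced growth was taken as inhibition.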

[6] = NCI Yeast Anticancer Drug Screen. Data for the mlh1 rad18 strain (AID 175); settings: S. cerevisiae mlh1 rad18 strain growth inhibition, hits give high values; at 50.0 µM unless noted
Summary of the method: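 Compound-treated yeast growth, normalised to vehicle controls. Strain bears defined DNA repair mutations.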

Measured: growth inhibition

CCCCNC(=O)/C=C/C(=O)NCCCC
inactive: [1] 11.5% | [2] 1.95% | [3] -0.9% | [4] -36.4% | [5] -7.35% | [6] -1.5%

CCCC(NC(=O)OCc1ccccc1)C(=O)NC(CC(C)C)C(N)=O (stereo not given) (Cbz-[Nva]-Leu-NH2; configuration not given here)
inactive: [1] 12.9% | [2] 2.35% | [3] 5% | [4] 22.2% | [5] 6.55% | [6] 5.15%

CN1c2ccccc2C(=O)N2C(=O)CCC21C (stereo not given)
inactive: [1] -38.9% | [2] -15.4% | [3] -20.7% | [4] -14.2% | [5] -13.4% | [6] -11.1%

O=C(COc1ccc(Cl)cc1)Nc1cc(Cl)c(Cl)cc1Cl
inactive: [1] -1.55% | [2] -7.2% | [3] 3.1% | [4] -17.7% | [5] 11.2% | [6] 1.3%

CN(C)CCS(=O)(=O)c1ccc(Cl)cc1
inactive: [1] 38.9% | [2] 14.6% | [3] 14.4% | [4] 16.5% | [5] 9.85% | [6] 20.6%

O=C(O)Cc1cc(=O)oc2ccccc12
inactive: [1] 7.4% | [2] -12.3% | [3] 8.2% | [4] -15.8% | [5] -6.8% | [6] 8.75%

CCOC(=O)/C(=N/Nc1ccc(Cl)cc1)N1C(=S)C=C(C)NN(C)C1=S
inactive: [1] -6.35% | [2] -13.4% | [3] -22.1% | [4] -6.4% | [5] -4.8% | [6] 8.15%

Cc1nc2ccccc2c(=O)n1NC(=O)Cc1ccccc1
inactive: [1] -22.6% | [2] -11.1% | [3] -7.45% | [4] 2.2% | [5] -12.4% | [6] -23.1%

Nc1ncc(C(=O)O)s1
inactive: [1] -17.3% | [2] -4.6% | [3] -23.1% | [4] 7.35% | [5] 3.35% | [6] -4.8%

CCCCCOC1OC(=O)C(Cl)=C1Cl (stereo not given)
inactive: [1] 65.3% | [2] 36.7% | [3] 63.2% | [4] 61.7% | [5] 54.8% | [6] 44%

O=c1nc2c(c(-c3ccc(F)cc3)[nH]1)COC/C2=C\c1ccc(F)cc1
inactive: [1] 18.2% | [2] 11.3% | [3] 34.5% | [4] 21.1% | [5] 28.6% | [6] 33.2%

CC(C)COC(c1ccccc1)c1ccccc1
inactive: [1] -9.5% | [2] -9.75% | [3] 5.15% | [4] 18.8% | [5] -12.8% | [6] -4.75%

NC(=O)C(N)CC12CC3CC(CC(C3)C1)C2 (stereo not given)
inactive: [1] -6% | [2] -18.2% | [3] -10.6% | [4] 17.7% | [5] 10.7% | [6] -4.7%

CC1CC[N+](C)(CC(=O)c2ccc(-c3ccc(C(=O)C[N+]4(C)CCC(C)CC4)cc3)cc2)CC1 (stereo not given)
inactive: [1] -8.2% | [2] 1.4% | [3] -12.7% | [4] 22.9% | [5] -3.15% | [6] -10.2%

N#CC1(OC2CCCCO2)Cc2ccccc2C1 (stereo not given)
inactive: [1] 16.8% | [2] 2.45% | [3] -13.3% | [4] -48.9% | [5] -5.45% | [6] -1.15%

CC(C)[C@@H](C(=O)N1CCC[C@H]1C(=O)OCc1ccccc1)N(C)C(=O)[C@H](C(C)C)N(C)C(=O)[C@H](Cc1ccccc1)N(C)C(=O)[C@H](NC(=O)OC(C)(C)C)C(C)C (Boc-[dV][NMeF][NMeV][NMeV]P-OBn)
inactive: [1] -41.9% | [2] -42.1% | [3] -38.2% | [4] -38.1% | [5] -42.6% | [6] -36.3%

Clc1nn2cnnc2c2ncccc12
inactive: [1] 2.8% | [2] -0.45% | [3] 2.95% | [4] -13.3% | [5] 15.2% | [6] 16.4%

COC(=O)C1CCCC1
inactive: [1] 3.75% | [2] -44% | [3] 16.2% | [4] 9.4% | [5] -2.8% | [6] 22.6%

CCOC(=O)c1cn[nH]c1C
inactive: [1] 1.35% | [2] -0.9% | [3] -2.2% | [4] -21.4% | [5] -3.05% | [6] -1.95%

O=C1c2cccc3cc([N+](=O)[O-])cc(c23)C(=O)N1C(CO)(CO)CO
inactive: [1] 29.9% | [2] 12.6% | [3] 30.1% | [4] 27.5% | [5] 16% | [6] -4.45%

COc1ccc(Cl)cc1N
inactive: [1] -14.3% and 17.1% | [2] -15.6% and -4% | [3] -12.7% and -2.8% | [4] 8.35% and 22.1% | [5] 3.25% and -3.2% | [6] -7.55% and 16.1%

O=C(C/C(=N/O)c1ccccc1)c1ccccc1
inactive: [1] -14.7% | [2] -4.65% | [3] -8.5% | [4] 15.4% | [5] 5.35% | [6] -1.8%

CC1CCCN1c1ccnc2cc(Cl)ccc12 (stereo not given)
inactive: [1] 11.9% | [2] -3.3% | [3] 7.15% | [4] -2.2% | [5] 8.25% | [6] 20.3%

CC(C)N(Cc1ccccc1)S(=O)(=O)c1n[nH]c(C(C)(C)C)n1
inactive: [1] 3.2% | [2] -27.1% | [3] -3.65% | [4] -5.8% | [5] -6.75% | [6] -0.75%

CC(C)CCC[C@@H](C)C1CCC2[C@@H]3CCC4C[C@@H](CCC=C(c5cc(Cl)c(O)c(C(=O)O)c5)c5cc(Cl)c(O)c(C(=O)O)c5)CC[C@]4(C)C3CC[C@@]21C (stereo not given in full)
inactive: [1] -26.4% | [2] -21.9% | [3] -14.7% | [4] -41% | [5] 8.5% | [6] -45.9%

C/C=C/Cc1n[nH]c(=O)c2c(C)[nH]nc12
inactive: [1] -13% | [2] -13.4% | [3] -9.55% | [4] -13.8% | [5] -5.85% | [6] -17.9%

COc1ccc(C(=O)CCC2(C)OCCO2)cc1OC
inactive: [1] 27.3% | [2] 5.8% | [3] 18.9% | [4] 8.4% | [5] 21.9% | [6] 17.5%

CN(C)C=Nc1ccc2c3c(cccc13)-c1ccccc1-2
inactive: [1] -2.9% | [2] -24.1% | [3] 47.5% | [4] -0.35% | [5] 51.1% | [6] 41%

CCOC(=O)c1nc2ccccc2nc1NCc1cc(OC)c(OC)c(OC)c1
inactive: [1] -14.9% | [2] -11.9% | [3] -10.8% | [4] 5.65% | [5] -7.9% | [6] -29.4%

CC(=O)Nc1ccc2nc(SC(C)C)sc2c1
inactive: [1] 39.4% | [2] 7.7% | [3] 31.6% | [4] 17.4% | [5] 13.1% | [6] 19.9%

CCOC(=O)c1cc(C)ncc1N
inactive: [1] 9.85% | [2] 7.4% | [3] -7.1% | [4] 13.2% | [5] -0.95% | [6] 3.3%

CCC(C)C(C#N)(CCN(CC)CC)c1ccccc1 (stereo not given)
inactive: [1] 15.2% | [2] 12.6% | [3] 28.4% | [4] 7.3% | [5] 32.9% | [6] 14.5%

N#CC1(C(=O)c2ccccc2)C=Cc2ccccc2N1C(=O)c1ccccc1 (stereo not given)
inactive: [1] -6.85% | [2] 16.4% | [3] -0.85% | [4] 12.4% | [5] 26.2% | [6] -19.2%

O=C1C=C(c2ccccc2)C(c2ccccc2)/C1=N/O (stereo not given)
inactive: [1] 11.3% | [2] -12.9% | [3] 2.55% | [4] 13.1% | [5] 11.9% | [6] -9.85%

O=C(CCN1C(=O)c2ccccc2C1=O)Nc1c(I)cc(I)c(C(=O)O)c1I
inactive: [1] -4.6% | [2] -11.7% | [3] -20.6% | [4] -20.2% | [5] 8.65% | [6] 6.8%

CC(=O)OCC(OC(C)=O)C(OC(C)=O)C(/C=N/N(C(C)=O)S(=O)(=O)c1ccc(/C=C2\NC(=O)NC2=O)cc1)OC(C)=O (stereo not given)
inactive: [1] -42.5% | [2] -23.6% | [3] -34.6% | [4] -2.45% | [5] -18.9% | [6] -25.6%

CC(C)N(C(C)C)S(=O)(=O)c1ccccc1C(O)(c1ccccc1)c1ccccc1
inactive: [1] 47.5% | [2] -1.15% | [3] 39.4% | [4] -7.35% | [5] -0.95% | [6] 5.9%

ClC1CCC[N-]C1.ClC1CCC[N-]C1.[Cl][Pt+2][Cl] (stereo not given)
inactive: [1] -7.1% | [2] 4.95% | [3] -9.7% | [4] -28.6% | [5] -3.6% | [6] -3.55%

CCOC(=O)C(CCCCNC(=O)CC)NC(=O)CC (stereo not given)
inactive: [1] 3.5% | [2] 1.3% | [3] 3.3% | [4] 3.55% | [5] 11.2% | [6] 2.65%

CCCCCCCCCCCCCCCCCCCCCCCCCCO
inactive: [1] -16.2% | [2] -10.4% | [3] -13.8% | [4] -8.85% | [5] -1.3% | [6] -7.25%
